# Screens from PubChem.
# An excerpt weighted towards active compounds, which were near 2.5% of everything screened.
# 14-3-3 Bad inh: disrupts binding of bovine 14-3-3 zeta to phospho-Bad peptide | inhibition, % at 21.7 µM | AID 781 | TR-FRET 14-3-3zeta/Dy647-pBad peptide displacement, 1 h | 220,000 compounds, 0.71% hits;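 active = inhibition above about 70%, limit read from the data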;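 note: 0% = full 14-3-3 plus peptide FRET controls and 100% = background without 14-3-3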
# Target sequence (P63103 whole entry, looked up): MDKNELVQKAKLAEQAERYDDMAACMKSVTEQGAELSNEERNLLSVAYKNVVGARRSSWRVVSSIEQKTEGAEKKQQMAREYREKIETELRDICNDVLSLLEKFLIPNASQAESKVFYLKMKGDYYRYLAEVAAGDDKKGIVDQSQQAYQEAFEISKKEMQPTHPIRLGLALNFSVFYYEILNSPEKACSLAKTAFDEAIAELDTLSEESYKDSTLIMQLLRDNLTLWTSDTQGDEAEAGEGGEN
# MCL1 BIM primary: MCL1-BIM-BH3 interaction inhibition (human). 320,000 compounds, 0.68% hits. AID 2057. GST-MCL1 / FITC-Bim-BH3 fluorescence polarization. inhibition, % at 10.9 µM. Q07820;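 active = inhibition above the mean inhibition of all tested compounds plus 3 SD, set per campaign, cut at about 40% in these data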;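 note: 0% = DMSO wells and 100% = unlabeled Bim-BH3 peptide control; higher means more loss of mP so more displacement of Bim peptide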
# Target sequence (Q07820 whole entry, looked up): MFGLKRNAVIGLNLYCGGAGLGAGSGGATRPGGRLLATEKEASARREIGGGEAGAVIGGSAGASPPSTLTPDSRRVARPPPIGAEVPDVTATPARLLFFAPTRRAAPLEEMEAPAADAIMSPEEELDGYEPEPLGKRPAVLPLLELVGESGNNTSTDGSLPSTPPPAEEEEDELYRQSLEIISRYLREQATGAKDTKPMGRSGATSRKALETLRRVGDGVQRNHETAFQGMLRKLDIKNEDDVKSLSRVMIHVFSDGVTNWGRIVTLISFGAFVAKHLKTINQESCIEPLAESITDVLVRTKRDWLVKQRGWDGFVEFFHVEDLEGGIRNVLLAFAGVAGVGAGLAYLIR
# Mcl1 Noxa PPI: disrupts binding of human Mcl-1 to Noxa peptide; TR-FRET Mcl-1/Noxa peptide binding, 2 h; AID 1022; 220,000 compounds, 1.5% hits; inhibition, % at 21.7 µM;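 active = compounds that cut the protein-peptide binding signal by more than 50% relative to plate controls in a single-dose test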;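 note: His-tagged Mcl-1 with rhodamine Noxa BH3 peptide and terbium anti-His antibody; 0% = Mcl-1 plus Noxa peptide wells and 100% = peptide-only wells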
# Mcl1 Bid PPI: disrupts binding of human Mcl-1 to Bid peptide. Q07820. TR-FRET Mcl-1/Bid-Dy647 peptide binding, 1536-well. inhibition, % at 21.7 µM. 220,000 compounds, 0.97% hits;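 active = compounds that cut the binding signal by more than half at the single screening dose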;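 note: His-tagged Mcl-1 with europium anti-His antibody binding Bid BH3 peptide; 0% = Mcl-1 plus peptide wells and 100% = peptide-only wells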
# Bim-Mcl-1: inhibitors of Bim-Mcl-1 interaction, human; Q07820; Bead-based flow cytometry, Bim peptide-Mcl-1 binding; inhibition, % at 10 µM; 190,000 compounds, 0.1% hits; AID 1009; in the data active = inhibition above about 40%;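 note: 0% = no compound tracer wells and 100% = peptide blocker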
# An asterisk follows results filed as active; nt = no result given; [ ] = another dose, or the depositor's remark.
SMILES,14-3-3 Bad inh,MCL1 BIM primary,Mcl1 Noxa PPI,Mcl1 Bid PPI,Bim-Mcl-1
Cc1nn(-c2ccc3nnc(Br)n3n2)c(C)c1Br,1,nt,12,-21,1
CCOC(=O)c1c(NC(=O)CSc2nnc(C)s2)sc2c1CCN(C)C2,39,-27,68*,18,0
CC1(C)CC(=O)C2=C(C1)OC(N)=C(C#N)C2c1ccccc1 (stereo not given),1,3,32,-70,-2
Cc1cccc(N2CCN(C(=O)Cc3ccc(Br)cc3)CC2)c1C,-3,0,42,61*,-5
CCOc1ccc(C2C=C(c3ccccc3)Nc3ncnn32)cc1 (stereo not given),nt,46*,12,-88,0
COc1ccc(Nc2nc(C)c3ccccc3n2)cc1,93*,2,17,102*,-2
CCCc1nc2oc3cc(OC)ccc3c(=O)c2c(=O)n1CCc1ccccc1,15,5,7,69*,nt
CCc1ccccc1NC(=O)N[C@H](C(=O)O)C(C)CC (stereo not given in full),9,5,-3,-15,-5
COc1ccc(C[C@H]2CN3C(=NC[C@@H]3Cc3ccccc3)N2CCNC(=O)CCC2CCCCC2)cc1,-6,4,-5,2,1
Cc1ccc(/C=N/NC(=O)c2cc3c(ccc4ccccc43)o2)cc1[N+](=O)[O-],67,-4,26,76*,0
O=[N+]([O-])c1ccc2[nH]nc(-c3ccccc3)c2c1,-4,-1,23,0,44*
CC(C)(C)NCC(O)COc1ccccc1C(C)(C)C (stereo not given),-13,4,54*,-33,-1
COc1cc(/C=C2/SC(=O)NC2=O)ccc1OC(=O)c1ccco1,nt,1,nt,nt,nt
CC1CCN(C(=O)c2[nH]cnc2C(=O)NCCCCCNC(=O)OC(C)(C)C)CC1,nt,3,nt,nt,nt
CCN(CC(=O)Nc1cc(Cl)ccc1OC)CC(=O)NC1CCS(=O)(=O)C1 (stereo not given),74*,-8,3,19,nt
O=C(OCC#CCSc1nc2ccccc2s1)c1ccco1,3,8,66*,-22,0
O=C(N/N=C/c1cc2c3c(c1O)CCCN3CCC2)c1ccccc1O,-11,nt,14,-54,21
CC1(C)CC(=O)C(C=NCCN2CCN(CCc3ccccc3)CC2)=C(O)C1,-5,-15,14,-8,51*
CC1CCN(CCCCOc2ccccc2[N+](=O)[O-])CC1,85*,6,-1,53*,1
CN(C)/C=C\C(=C/C(=O)C(F)(F)F)Nc1ccccc1Oc1ccccc1,-4,-11,67*,-12,0
COc1cc(/C=N/NC(=O)c2cccc(S(=O)(=O)N3CCCCC3)c2)cc(Br)c1O,-25,5,72*,-43,0
N#C/C(=C\c1cccc([N+](=O)[O-])c1)c1ccccn1,-22,-4,19,-25,-2
O=C(/C=C/N1CCOCC1)c1cc2ccccc2o1,-24,-18,6,75*,2
Oc1ccccc1/C=N/N1CCCCC1,-3,-8,8,-58,0
Cc1ccccc1NC(=O)CN1C(=O)S/C(=C\c2cccn2-c2cccc(C(=O)O)c2)C1=O,-10,-5,16,-21,-4
SMILES,14-3-3 Bad inh,MCL1 BIM primary,Mcl1 Noxa PPI,Mcl1 Bid PPI,Bim-Mcl-1
Cc1cccc(N2C(=O)Cc3ccccc3C2=O)c1,nt,0,nt,nt,nt
NNC(=O)c1ccc(-c2cccc([N+](=O)[O-])c2)o1,-10,0,13,-23,0
O=c1oc2cc(O)ccc2cc1-c1nc2c(s1)CCc1ccccc1-2,3,27,54*,-37,nt
COCCn1nnnc1C(c1ccccc1)N1CCN(C)CC1 (stereo not given),72*,3,4,15,-3
COc1cc(CN2CCC(C(=O)NC3CCCC3)CC2)ccc1O,77*,8,16,30,1
Cc1nc(=O)c(-c2ccccc2)c(C)n1CCO,14,6,-2,-7,-5
Cc1ccc(-c2n[nH]c(=S)n2C)cc1Cl,1,-18,53*,-39,-1
Cc1ccc(C(=O)COC(=O)CNC(=O)Cc2ccccc2)cc1,nt,10,nt,nt,nt
Cc1c(C(=O)c2ccc(Cl)cc2[N+](=O)[O-])c2ccccn2c1CCC#N,-17,5,4,-13,-4
O=C(/C=C/c1cccc(OCc2ccccc2)c1)c1cccnc1,53,6,30,55*,-4
Cc1nnc2ccc(-c3ccc(NS(C)(=O)=O)cc3)nn12,-16,5,9,-28,3
CCOC(=O)c1c(C)[nH]c(C(=O)CSc2nc3ccccc3o2)c1C,-15,0,69*,-7,-1
Cc1cc(C)c(S(=O)(=O)/N=C2\C=C(Nc3ccc(C(=O)O)cc3)C(=O)c3ccccc32)c(C)c1,nt,31,nt,nt,nt
Cc1nnc(SCC(=O)NC(C)(C)C)n1C1CCCCC1,-5,-23,29,-19,-2
COc1ccc(C(CC(=O)N2CCN(c3ccccc3)CC2)c2c(OC)cc(OC)c3c(-c4ccccc4)cc(=O)oc23)cc1 (stereo not given),4,nt,3,-49,nt
Nc1nnc(CC(=O)N/N=C/c2ccc(-c3ccccc3Cl)o2)s1,-10,4,35,-2,-8
CCc1nnc(N/N=C\c2ccc(OC(C)=O)c(OC)c2)n1N,nt,-3,nt,nt,nt
CC(=O)N(c1ccc2oc(=O)sc2c1)S(=O)(=O)c1cccc2cccnc12,nt,12,nt,nt,nt
COc1cc(/C=C2\CC/C(=C\c3cc(OC)c(O)c(OC)c3)C2=O)cc(OC)c1O,-3,-56,101*,-2,17
CC1(C)Cc2c(sc(N)c2C#N)C(C)(C)N1,4,0,3,-68,-6
COc1cccc(OC)c1OCCCCN1CCCC1,74*,-5,22,31,-6
O=C(O)Cc1ccc(C(=O)c2ccc(F)cc2)s1,7,3,-5,6,-2
Cc1ccsc1C(=O)N(c1nc2ccccc2s1)c1c(C)cccc1C,1,3,4,2,1
O=C(N/N=C/c1cccnc1)c1cccc(S(=O)(=O)Nc2cccc(Cl)c2)c1,-3,6,-6,-4,0
CCC(C)N1CCCC1C(=O)Nc1c(C)cc(C)cc1C (stereo not given),17,-8,8,3,0
SMILES,14-3-3 Bad inh,MCL1 BIM primary,Mcl1 Noxa PPI,Mcl1 Bid PPI,Bim-Mcl-1
COc1cc(/C=C/c2nc3ccccc3s2)cc(OC)c1O,-3,16,55*,-7,0
Cc1ccc(C(=O)c2coc3ccc(O)c(Cl)c23)cc1,nt,0,26,-72,1
Cn1ncc(N=Cc2c(O)ccc3ccccc23)c1C(=O)Nc1cccc(Cl)c1,34,46*,44,55*,2
COc1cc(/C=N/N(C)c2ccccc2)cc(Cl)c1O,15,5,67*,-23,-2
Cn1nc(C(F)(F)F)c(-c2cccc(C(F)(F)F)c2)c1NC(=O)c1nccnc1C(=O)O,8,2,24,-3,nt
Cc1cc(-c2n[nH]c(=S)n2/N=C/c2cc([N+](=O)[O-])ccc2Cl)n[nH]1,28,nt,57*,-87,0
